# Assays:
# Details in all cases: Compound concentration 20.0 uM, Protein concentration 2.0 uM, Result type QC Liability
# [1] = molecular target: Tyrosine-protein kinase ABL1 (Homo sapiens) (UniProt P00519)
# [2] = molecular target: Cyclin-dependent kinase 2 (Homo sapiens) (UniProt P24941)
# [3] = molecular target: Casein kinase I isoform delta (Homo sapiens) (UniProt P48730)
# [4] = molecular target: Glycogen synthase kinase-3 beta (Homo sapiens) (UniProt P49841)
# [5] = molecular target: Mitogen-activated protein kinase 1 (Homo sapiens) (UniProt P28482)
# [6] = molecular target: T1, Aurora kinase A (Homo sapiens) (UniProt O14965)
# T1 sequence (whole entry): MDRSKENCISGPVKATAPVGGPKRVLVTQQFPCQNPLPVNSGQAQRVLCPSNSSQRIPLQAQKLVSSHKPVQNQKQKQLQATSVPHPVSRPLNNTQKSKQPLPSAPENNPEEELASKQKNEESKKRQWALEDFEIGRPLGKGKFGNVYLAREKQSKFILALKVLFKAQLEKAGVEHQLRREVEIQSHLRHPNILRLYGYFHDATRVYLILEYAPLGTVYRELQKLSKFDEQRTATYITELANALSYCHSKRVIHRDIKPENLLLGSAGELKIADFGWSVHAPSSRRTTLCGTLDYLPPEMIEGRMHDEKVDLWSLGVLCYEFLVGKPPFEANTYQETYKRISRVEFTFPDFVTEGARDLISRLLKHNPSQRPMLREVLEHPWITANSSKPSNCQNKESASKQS
# Chain of Glycogen synthase kinase-3 beta (Homo sapiens) (P49841 whole entry, looked up): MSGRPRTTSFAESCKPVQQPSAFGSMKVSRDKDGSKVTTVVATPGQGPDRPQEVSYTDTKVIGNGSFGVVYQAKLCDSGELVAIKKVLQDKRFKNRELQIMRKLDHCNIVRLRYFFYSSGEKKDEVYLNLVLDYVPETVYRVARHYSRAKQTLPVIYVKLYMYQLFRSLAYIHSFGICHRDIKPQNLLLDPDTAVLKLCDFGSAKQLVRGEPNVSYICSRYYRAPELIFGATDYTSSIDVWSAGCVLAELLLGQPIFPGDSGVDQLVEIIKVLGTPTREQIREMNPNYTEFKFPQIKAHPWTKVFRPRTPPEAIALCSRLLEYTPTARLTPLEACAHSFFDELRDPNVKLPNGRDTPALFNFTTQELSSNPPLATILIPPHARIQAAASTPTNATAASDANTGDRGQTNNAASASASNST
# Chain of Tyrosine-protein kinase ABL1 (Homo sapiens) (P00519 whole entry): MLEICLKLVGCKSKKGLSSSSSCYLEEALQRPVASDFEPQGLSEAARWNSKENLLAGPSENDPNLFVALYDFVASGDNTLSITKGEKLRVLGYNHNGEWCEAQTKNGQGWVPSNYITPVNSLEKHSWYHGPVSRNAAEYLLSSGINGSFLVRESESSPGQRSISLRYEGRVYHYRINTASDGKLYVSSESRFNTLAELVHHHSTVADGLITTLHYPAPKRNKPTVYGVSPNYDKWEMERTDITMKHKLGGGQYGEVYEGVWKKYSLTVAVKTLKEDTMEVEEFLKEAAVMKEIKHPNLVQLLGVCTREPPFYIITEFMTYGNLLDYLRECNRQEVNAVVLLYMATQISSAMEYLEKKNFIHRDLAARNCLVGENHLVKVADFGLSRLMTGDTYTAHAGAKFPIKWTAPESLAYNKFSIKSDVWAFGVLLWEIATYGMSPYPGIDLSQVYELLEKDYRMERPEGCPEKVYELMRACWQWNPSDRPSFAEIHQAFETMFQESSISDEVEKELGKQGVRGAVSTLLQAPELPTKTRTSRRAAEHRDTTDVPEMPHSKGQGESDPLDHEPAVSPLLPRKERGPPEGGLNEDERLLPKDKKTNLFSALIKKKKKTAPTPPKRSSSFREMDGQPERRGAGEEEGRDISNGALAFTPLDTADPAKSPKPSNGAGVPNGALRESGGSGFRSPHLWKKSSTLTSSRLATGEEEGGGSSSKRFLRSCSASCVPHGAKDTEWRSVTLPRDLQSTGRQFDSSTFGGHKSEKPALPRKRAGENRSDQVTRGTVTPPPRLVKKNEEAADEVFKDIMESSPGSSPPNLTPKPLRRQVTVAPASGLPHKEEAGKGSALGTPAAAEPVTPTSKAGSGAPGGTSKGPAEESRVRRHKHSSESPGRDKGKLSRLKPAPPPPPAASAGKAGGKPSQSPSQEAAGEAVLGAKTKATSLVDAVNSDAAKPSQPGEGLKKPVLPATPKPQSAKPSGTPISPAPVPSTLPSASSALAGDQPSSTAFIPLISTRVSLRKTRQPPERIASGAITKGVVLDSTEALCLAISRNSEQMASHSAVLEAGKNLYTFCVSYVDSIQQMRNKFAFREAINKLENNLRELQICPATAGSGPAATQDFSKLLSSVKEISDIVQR
# Chain of Mitogen-activated protein kinase 1 (Homo sapiens) (P28482 whole entry): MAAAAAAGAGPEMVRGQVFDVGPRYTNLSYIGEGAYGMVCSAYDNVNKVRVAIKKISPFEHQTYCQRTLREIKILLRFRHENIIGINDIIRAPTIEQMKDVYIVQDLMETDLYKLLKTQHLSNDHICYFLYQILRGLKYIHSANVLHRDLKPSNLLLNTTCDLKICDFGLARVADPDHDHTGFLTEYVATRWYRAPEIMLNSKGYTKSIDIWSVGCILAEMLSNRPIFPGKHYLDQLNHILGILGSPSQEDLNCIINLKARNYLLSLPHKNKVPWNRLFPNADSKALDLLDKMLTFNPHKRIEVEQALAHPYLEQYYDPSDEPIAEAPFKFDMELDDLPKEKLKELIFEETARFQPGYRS
# Chain of Casein kinase I isoform delta (Homo sapiens) (P48730 whole entry, looked up, canonical isoform): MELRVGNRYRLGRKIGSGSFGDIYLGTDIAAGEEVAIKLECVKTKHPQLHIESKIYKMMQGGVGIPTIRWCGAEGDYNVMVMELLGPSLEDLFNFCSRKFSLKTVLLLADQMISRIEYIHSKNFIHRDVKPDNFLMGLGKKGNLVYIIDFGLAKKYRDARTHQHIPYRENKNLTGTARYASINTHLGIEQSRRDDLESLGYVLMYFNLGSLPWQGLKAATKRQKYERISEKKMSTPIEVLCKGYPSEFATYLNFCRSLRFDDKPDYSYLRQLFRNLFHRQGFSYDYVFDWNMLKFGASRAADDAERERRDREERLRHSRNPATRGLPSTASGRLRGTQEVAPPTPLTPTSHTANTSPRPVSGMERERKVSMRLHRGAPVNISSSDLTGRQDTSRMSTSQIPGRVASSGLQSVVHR
Compound,ΔTm [1] [c],ΔTm [2] [c],ΔTm [3] [c],ΔTm [4] [c],ΔTm [5] [c],ΔTm [6] [c]
CN(c1ncccc1CNc1ccnc(-c2nc3c(F)c(Cl)ccc3[nH]2)n1)S(C)(=O)=O,1.73,0.96,0.76,0.69,0.36,1.93
O=C(NCCCN1CCOC1=O)c1cnc(NCc2cc(Br)ccc2Br)nc1NC1CCCC1,0,-0.772,0,0,-0.601,0.0724
CN(C)C(=O)c1ccc(-c2cc(C(=O)N[C@@H]3CCc4ccccc43)no2)cc1O,0.236,-0.0936,0.0788,-0.463,-0.0605,0.213
CS(=O)(=O)N1CCCC(NC(=O)[C@H](CCC2CCCCC2)NC(=O)c2ccc(CNC(=O)c3cnc4ccccn34)cc2)C1 (some centres undefined),2.13,-0.19,0.571,-0.0668,-0.218,0.119

# — ChEMBL document CHEMBL5058541
